KDM4E inh = inhibitors of human JMJD2E histone demethylase; B2RXH2; JMJD2E catalytic domain, FDH-coupled NADH fluorescence (FDH is formaldehyde dehydrogenase); Potency, µM (titrated, usually from 57.1 µM), for inactives: top-dose activity change, negative = inhibition, most hits filed as inhibitors; actives 1.6% (n = 230,000); AID 2147;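 further: potency means the concentration at half of the fitted maximal effect; 0% = wells with enzyme and -100% = buffer wells without enzyme; nearly all actives have a fitted effect of over 50% in size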
Target sequence (B2RXH2 1-337 limits assumed): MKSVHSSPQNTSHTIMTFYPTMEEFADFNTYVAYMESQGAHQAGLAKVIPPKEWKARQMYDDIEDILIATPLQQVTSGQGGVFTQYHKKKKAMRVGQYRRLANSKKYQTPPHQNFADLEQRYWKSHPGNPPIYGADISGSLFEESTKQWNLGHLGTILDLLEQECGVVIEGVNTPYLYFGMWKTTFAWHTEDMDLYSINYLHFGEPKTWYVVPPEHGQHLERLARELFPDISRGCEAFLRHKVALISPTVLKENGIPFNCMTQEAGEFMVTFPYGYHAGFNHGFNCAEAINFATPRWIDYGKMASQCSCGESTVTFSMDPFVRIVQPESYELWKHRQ
ALDH1A1 inh = blocks purified human ALDH1A1 activity. P00352. actives 7.3% (n = 220,000). Purified ALDH1A1, NADH fluorescence, propionaldehyde substrate. Potency, µM (doses to about 75.3 µM), without a hit: at the highest dose activity, negative = inhibition, most hits filed as inhibitors. AID 1030;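 further: potency means the concentration at half of the fitted maximal effect; plate controls were no enzyme wells and a reference inhibitor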
NPSR antag = neuropeptide S receptor (human) antagonism, cAMP; Potency, µM (series often up to 38.3 µM), for the others: at the top dose activity change, negative = inhibition, most hits filed as inhibitors; AID 1461; CHO-NPSR cells, cAMP TR-FRET, antagonist mode; actives 1% (n = 220,000); Q6W5P4; active means well fitted curve in the direction sought with a large enough effect; inconclusive means small, poorly fitted or top-dose-only effect, or another doubt; inactive means no such curve, though single readings can be large; an effect the other way counts as inactive or inconclusive; further: potency means the concentration at half of the fitted maximal effect; nearly all actives have a fitted effect of over 50% in size
Coupling enz = counter-screen for Giardia aldolase inhibitors: coupling enzyme system. coupling enzyme system counterscreen, AmpLite Red fluorescence. activity change, negative = inhibition, % at 58.2 µM, hits read low. actives 0.67% (n = 290,000). AID 2472; in the data active means activity change below about -30%
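Fluorescence at 525 nm excitation and 598 nm emission measured inhibition of the coupled detection system without aldolase. Compounds (at 57.5 uM final) were preincubated 10 min at room temperature with coupling enzyme reagent before a 20 min substrate/AmpLite Red step.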
GoLoco inh red = blocks human Gai1 binding to RGS12 GoLoco peptide, red readout; P63096; Gai1:RGS12 GoLoco peptide FP, rhodamine, 10 min; Potency, µM (top dose mostly 61.6 µM), for the others: at the highest dose activity, negative = inhibition, most hits filed as inhibitors; actives 0.44% (n = 230,000); AID 880; active means well fitted inhibition curve with a large enough effect, not every such curve was filed as active; inactive means no such curve, though single readings can be large or run the other way; further: potency means the concentration at half of the fitted maximal effect; nearly all actives have a fitted effect of over 30% in size
Target sequence (P63096 whole entry, looked up): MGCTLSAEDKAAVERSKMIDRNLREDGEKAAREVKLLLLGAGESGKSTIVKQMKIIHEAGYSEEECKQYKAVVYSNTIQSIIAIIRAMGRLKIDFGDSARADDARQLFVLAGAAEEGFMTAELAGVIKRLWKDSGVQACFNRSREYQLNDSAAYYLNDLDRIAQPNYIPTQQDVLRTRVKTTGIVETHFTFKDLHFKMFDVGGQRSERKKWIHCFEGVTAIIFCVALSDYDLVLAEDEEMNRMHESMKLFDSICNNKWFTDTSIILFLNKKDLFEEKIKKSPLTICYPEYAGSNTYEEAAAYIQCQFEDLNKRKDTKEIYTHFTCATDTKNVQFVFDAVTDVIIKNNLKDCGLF
Sfp PPTase inh = blocks B. subtilis Sfp PPTase activity; Q9F4F7; Biochemical Sfp PPTase activity, qHTS; Potency, µM, inactives show largest response in the series, negative = inhibition, actives largely listed as inhibitors; actives 3.5% (n = 310,000); active means well fitted curve in the direction sought with a large enough effect; inconclusive means small, poorly fitted or top-dose-only effect, or another doubt; inactive means no such curve, though single readings can be large; an effect the other way counts as inactive or inconclusive;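 further: the enzyme is Sfp with the accession as filed and its product quenches rhodamine fluorescence; potency means the concentration at half of the fitted maximal effect; 0% = enzyme reaction without inhibitor and -100% = no enzyme wells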
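With Hepes-Na pH 7.6 buffer containing 10 mM MgCl2, Sfp (15 nM) modified BHQ-2-YbbR (12.5 uM) using rhodamine-CoA (5 uM). Two reads 30 minutes apart at 525/598 nm yielded each well's rate.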
An asterisk follows results filed as active; ? = inconclusive; . = no result given; ! = a repeat was not active; [ ] = dose if it differs, or a comment. Only some compounds are listed: those with a hit (about 8.5% of all), similar ones and a draw of the others. Unless noted, the call rests on the fitted dose curve; in most records, active means well fitted inhibition curve with a large enough effect (not every such curve was filed as active); inconclusive means small, poorly fitted or top-dose-only effect, or another doubt; inactive means no such curve, though single readings can be large or run the other way. Unless noted, on the % scale 0 is the no-effect control and ±100 the full control effect.

SMILES	KDM4E inh	ALDH1A1 inh	NPSR antag	Coupling enz	GoLoco inh red	Sfp PPTase inh
Cc1ccc(C2=NOC3(CC(=O)N(c4ccc(C)cc4)C3=O)C2)cc1 (stereo not given)	7%	.	25%	1	10%	6%
CCOC(=O)C1=C(C)NC2(O)c3ccccc3C(=O)C12O (stereo not given)	-4%	?	-4%[46.1 µM]	-23	-5%	79µM*
CCOc1cc(/C=C2/C(=O)ON=C2C)ccc1O	.	.	.	-1	.	-19%
Nc1nc(SCc2ccccc2Cl)[nH]c(=O)c1-c1ccccc1	0%	-5%	-8%[46.1 µM]	0	-4%	20%
COc1cc([N+](=O)[O-])cc2sc(NC(C)=O)nc12	-4%	.	5%	0	-18%	40µM*
S=C(NCCc1ccccc1)N1CCn2cccc2C1c1cccnc1 (stereo not given)	-7%	?	-33%	0	5%	-5%
Oc1ccc(-c2nc3ccccn3c2NCc2ccco2)cc1	?	?	5%[46.1 µM]	0	-1%	7%
CCn1c(SCC(=O)Nc2sc3c(c2C#N)CCCC3)nnc1-c1ccncc1	0%	18µM*	-20%[46.1 µM]	7	16%	-7%
COc1cc(OC)cc(C(=O)NNC(=O)CCC(=O)c2cccs2)c1	.	.	.	.	.	9%
CCOc1cc(-c2cc(-c3ccc(C)o3)nc(N)c2C#N)ccc1O	?	?	-18%[46.1 µM]	3	-4%	-7%
O=C1OC(/C(=C\Nc2cc(Cl)ccc2O)[N+](=O)[O-])c2ccccc21 (stereo not given)	-19%	14µM*	-22%	3	13%	3%
CCOC(=O)C(C(=O)OCC)c1cc(Br)c2noc3c2c1C(=O)c1ccccc1-3	?	10µM*	4µM*	-64*	-21%	0.71µM*
Cc1cc(C(F)(F)F)nc(SCC(=O)NC2=NC(=O)C(C)S2)n1 (stereo not given)	-6%	?	-9%[46.1 µM]	-1	0%	-42%
CCN(CC)S(=O)(=O)c1ccc(OC)c(NC(=O)/C=C/c2ccco2)c1	-19%	.	-22%	0	3%	25µM*
COc1ccc(NC(=O)CN(c2ccc(OC)c(Cl)c2)S(=O)(=O)c2ccccc2)c(OC)c1	.	.	.	-2	.	20%
COC(=O)c1ccc(N2CCOCC2)c(NC(=O)c2cccnc2)c1	.	.	.	3	.	20%
O=C(NC(=S)Nn1cnnc1)c1ccccc1Cl	-2%	10µM*	7%	-2	-14%	40µM*
O=C(N/N=C/c1cc(Cl)ccc1O)c1ccccc1Br	11µM*	-9%	-24%	1	3%	4%
Cc1cc(C)c2c(N)c(C(=O)NCc3ccco3)sc2n1	?	?	-1%	0	-2%	-9%
Cc1ccc(S(=O)(=O)N2CCN(C(=O)CC(C)n3nc(C)c(Cl)c3C)CC2)cc1C (stereo not given)	.	.	.	1	.	-7%
O=C(NCc1cccnc1)/C(=C\c1ccc(-c2ccc(Cl)c(Cl)c2)o1)S(=O)(=O)c1ccccc1	-2%	-3%	13µM*	-4	-4%	-15%
CCn1c(SCC(=O)N2CCCCC2C)nc2c1c(=O)n(C)c(=O)n2C (stereo not given)	.	.	.	6	.	7%
O=C(c1cccc(F)c1)N1CCC[C@@]2(CCN(C(c3ccccc3)c3ccccc3)C2)C1	.	8.9µM*	.	1	46%	3%
Cc1cc(NC(=O)CCc2ccc(-c3ccccc3)o2)no1	.	.	.	-2	.	-28%
CCCCNC(=O)NS(=O)(=O)c1ccc(N)cc1	.	0%	.	1	10%	-26%
SMILES	KDM4E inh	ALDH1A1 inh	NPSR antag	Coupling enz	GoLoco inh red	Sfp PPTase inh
Cc1c(CBr)[n+](=O)c2c(n1[O-])C(Br)CCC2Br (stereo not given)	28µM*	.	17%	-5	-16%	11µM*
O=C(Nc1ccc(N2CCOCC2)cc1)Nc1cnsn1	-9%	?	-14%[46.1 µM]	-6	-2%	28µM*
COc1ccc(NC(=O)c2cc(S(=O)(=O)N3CCCCC3)ccc2N2CCCCC2)cn1	?	?	-28%[46.1 µM]	-35*	-2%	-18%
Cc1ccccc1CN1CCCC(C(=O)Nc2ccccc2Oc2cccnc2)C1 (stereo not given)	.	.	.	-1	.	10%
O=C(Nc1ccccc1)c1cc2ccc3ccccc3c2s1	?	.	?	2	2%	15%
CCOC(=O)NC(=O)CSc1nnnn1-c1ccccc1	11%	?	0%[46.1 µM]	1	6%	7%
CC(Sc1nnc(Nc2ccccc2)s1)C(=O)NC1CCCc2ccccc21 (stereo not given)	5%	32µM*	-9%	2	17%	-10%
O=C(NNc1ccccc1[N+](=O)[O-])Nc1ccccc1	-5%	?	-9%[46.1 µM]	1	10%	-2%
CCN1CCCc2cc(CN(CCN3CCOCC3)C(=O)Nc3ccc(C)c(C)c3)ccc21	?	28µM*	-26%[46.1 µM]	-5	3%	-15%
CCN1C(=O)N[C@H](c2ccc(Br)cc2)C(C(C)=O)=C1C	16%	?	-11%	2	-1%	89µM*!
O=c1[nH]c2cc3c(cc2cc1CN(Cc1cccnc1)C(=S)NCc1ccco1)OCCO3	4%	26%	42%	2	128%	5µM*
COc1ccccc1CNC(=O)CCNS(=O)(=O)c1ccc2c(c1)CC(C)N2C(C)=O (stereo not given)	.	.	.	0	.	18%
COc1cc2ccccc2cc1C(=O)NCC(c1cccs1)N(C)C (stereo not given)	?	?	-34%	0	2%	4%
CC1(C)Cc2nc3sc4c(OCc5ccccc5)ncnc4c3cc2CO1	-6%	?	-16%[46.1 µM]	-1	3%	15%
CC(=O)c1ccccc1NC(=O)Cn1c(=O)cnc2ccccc21	?	1.8µM*	5%	0	-8%	7%
CCOC(=O)c1ccc(NC(=O)CC2C(=O)OCCN2CC)cc1 (stereo not given)	-2%	1.4µM*	25%	2	2%	-13%
COc1ccc(CC(=O)NNC(=O)c2cc(C)[nH]n2)cc1	.	.	.	3	.	-15%
CNC(=O)CCCCC(=O)N/N=C/c1ccc(Cl)cc1Cl	0%	.	-1%	1	0%	2%
Cc1c(C(=O)N2CCN(Cc3ccccc3)CC2)oc2c1C(=O)CC(C)(C)C2	.	.	.	.	.	-28%
COc1cc(CN2CCN(CCCc3ccccc3)C(CCO)C2)cc(OC)c1O (stereo not given)	.	.	.	-41*	.	-5%
Nc1nc(-c2ccc(Br)s2)c(Br)s1	-5%	-21%	-11%[46.1 µM]	2	12%	35µM*
CC(=O)N1CCCc2cc(S(=O)(=O)NCCC3=CCCCC3)ccc21	-2%	1.8µM*	-4%[46.1 µM]	2	6%	-4%

Screening data deposited in PubChem by National Center for Advancing Translational Sciences (NCATS).
